Experiment [1] can be described thus: growth inhibition of DIPG glioma cells, dose response, cell-based, SU-DIPG-XIII, MIPE5.0, CellTiter-Glo, qHTS (AID 1347064; cut-off not given, nearly all actives have AC50 up to about 23 µM;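 on AC50: cells exposed to compound for 48 hours before the viability read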). As to conditions: SU-DIPG-XIII viability, CellTiter-Glo ATP luminescence.
The nature of experiment [2]: viability loss in pontine glioma line – cell-based, SU-DIPG-XXV, MIPE5.0, CellTiter-Glo, qHTS, dose response (AID 1347065; cut-off not given, nearly all actives have AC50 up to about 26 µM;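 further: cells exposed to compound for 48 hours before ATP readout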). As to conditions: CellTiter-Glo ATP luminescence.
Experiment [3] can be described thus: JHH-DIPG-1 glioma cell viability, MIPE5.0 library, CellTiter-Glo luminescence, qHTS (AID 1347067; cut-off not given, nearly all actives have AC50 up to about 26 µM;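 further: cells exposed to compound for 48 hours before readout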). As to conditions: JHH-DIPG-1 glioma viability, CellTiter-Glo ATP luminescence.
Experiment [4] is described as follows: SU-DIPG-XXV glioma cell viability, MIPE5.0 library, qHTS (AID 1347068; cut-off not given, nearly all actives have IC50 up to about 30 µM;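 on IC50: cells exposed to compound for 48 hours before viability readout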).
Experiment [5] in a line: growth inhibition of DIPG glioma cells, dose response, cell-based, JHH-DIPG-1, MIPE4.0, CellTiter-Glo, qHTS (AID 1347062; cut-off not given, nearly all actives have AC50 up to about 27 µM;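 on AC50: cells exposed to compound for two days before readout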). As to conditions: JHH-DIPG-1 viability, CellTiter-Glo ATP luminescence.
A short description of experiment [6]: growth inhibition of DIPG glioma cells, dose response, cell-based, SU-DIPG-IV, MIPE4.0, CellTiter-Glo, qHTS (AID 1347063; cut-off not given, nearly all actives have AC50 up to about 30 µM;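 further: compound exposure lasted 48 hours before the viability readout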). As to conditions: SU-DIPG-IV viability, CellTiter-Glo ATP luminescence.
The nature of experiment [7]: SU-DIPG-VI glioma cell viability, MIPE4.0 library, CellTiter-Glo luminescence, qHTS (AID 1347066; cut-off not given, nearly all actives have AC50 up to about 30 µM;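 further: cells exposed to compound for 48 hours before readout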). As to conditions: CellTiter-Glo ATP luminescence.
Experiment [8] can be described thus: viability rescue of complex I mutant cybrids, primary screen, cell-based, galactose medium, ATP luminescence (AID 1645843;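 active means z-score of at least 1.8 in each of two replicates, scored against plate mean and spread of sample wells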;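 further: positive z means more ATP and so rescue of galactose-driven cybrid death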). As to conditions: complex I mutant cybrid cells, 72 h, stronger effect = higher value.
Experiment [9] has as its target Mitogen-activated protein kinase 7 (Homo sapiens) (UniProt Q13164). Briefly: ERK5 transactivation activators in reporter cells, primary screen, cell-based, HTS (AID 1508626;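 active means luciferase signal above three times the same-plate solvent-only control wells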;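 further: luciferase driven by Gal4-ERK5 fusion binding five Gal4 sites before minimal TATA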). As to conditions: HeLa Gal4-ERK5 transactivation, 18 h, at 5 µM, stronger effect = higher value.
Experiment [10] addresses ATP-dependent translocase ABCB1 (Homo sapiens) (UniProt P08183). Briefly: MDR1 (ABCB1) efflux transporter inhibition, cell-based (AID 377; in the data active means fluorescence slope change above about 50%). As to conditions: MDR1-expressing cells, fluorescent substrate accumulation slope; stronger effect = higher value; concentration not given here.
Experiment [11] can be described thus: LFS_MB_1R medulloblastoma cell growth inhibition, synergistic combos for chromothripsis tumors, cisplatin or BGB combos (AID 1671452).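 Further: cells exposed for 96 hours before readout.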 As to conditions: LFS_MB_1R medulloblastoma cells, stronger effect = higher value.
Experiment [12] in a line: CRL2098 osteosarcoma cell growth inhibition, synergistic combos for chromothripsis tumors, BGB or cisplatin IC20 combos (AID 1671454).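 Further: cells exposed for 96 h before readout; 0% = vehicle DMSO and 100% = killing by high DMSO.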 As to conditions: CRL2098 osteosarcoma cells, drug combinations, stronger effect = higher value.
Experiment [13] is described as follows: HD-MB03 medulloblastoma cell growth inhibition, synergistic combos for chromothripsis tumors, BGB or cisplatin IC20 combos (AID 1671455; in the data active means inhibition above about 83%;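 further: 0% = vehicle DMSO and 100% = high DMSO as cytotoxic control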). As to conditions: HD-MB03 medulloblastoma cells, stronger effect = higher value.
Experiment [14] can be described thus: UWB1.289 ovarian carcinoma cell growth inhibition, synergistic combos for chromothripsis tumors, BGB or cisplatin combos (AID 1671456).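 Further: cells exposed to compound for four days; 0% = vehicle DMSO and 100% = killing by high DMSO.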 As to conditions: UWB1.289 ovarian carcinoma cells, stronger effect = higher value.
Experiment [15] in a line: LFS_MB_2R medulloblastoma cell growth inhibition, synergistic combos for chromothripsis tumors, cisplatin combos (AID 1671457).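 Further: cells exposed to compound for four days before readout.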 As to conditions: LFS_MB_2R medulloblastoma cells, stronger effect = higher value.
A short description of experiment [16]: UWB1.289_BRCA1 ovarian cancer growth, cell-based, BGB or cisplatin combinations (AID 1671459). As to conditions: UWB1.289 BRCA1 ovarian carcinoma, drug combinations, stronger effect = higher value.
Experiment [17] is described as follows: human astrocyte viability loss, single and combined drugs, cytotoxicity control for chromothriptic childhood tumor combination screen, cell-based, BGB or cisplatin IC20 combos (AID 1671460).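 Further: cells exposed to compounds for 96 hours before viability readout; 0% = vehicle and 100% = killing control.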 As to conditions: Human astrocytes, drug combinations, stronger effect = higher value.
Experiment [18] can be described thus: growth inhibition of BT084 medulloblastoma cells, cell-based, ICGC_MB145, cisplatin and BGB IC40 combos (AID 1671461).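 Further: cells exposed to drugs for 96 hours; 0% = vehicle DMSO and 100% = high DMSO full killing control.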 As to conditions: drug combinations, stronger effect = higher value.
The nature of experiment [19]: growth inhibition of RCMB18 medulloblastoma cells, cell-based, cisplatin and BGB IC40 combos (AID 1671462).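 Further: cells exposed to compound for four days.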 As to conditions: stronger effect = higher value.
Experiment [20] is described as follows: growth inhibition of CRL1545 osteosarcoma cells, cell-based, cisplatin and BGB IC20 combos (AID 1671464).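 Further: cells exposed to compound for 96 hours before readout; 0% = vehicle DMSO and 100% = high DMSO killing control.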 As to conditions: stronger effect = higher value.
The mark [21] stands for this setting: measured here: combination with cisplatin, at 0.5 µM.
[22] abbreviates: measured here: combination with cisplatin, at 5 µM.

Records with an inconclusive call do not appear. Calls of active or inactive are those of the source. Unless noted, no stated cut-off is given here; in the data, active means inhibition above about 80%; inactive means the rest.

The values below come from PubChem BioAssay.

Chain of Mitogen-activated protein kinase 7 (Homo sapiens) (Q13164 whole entry, looked up, the tested form may be a part): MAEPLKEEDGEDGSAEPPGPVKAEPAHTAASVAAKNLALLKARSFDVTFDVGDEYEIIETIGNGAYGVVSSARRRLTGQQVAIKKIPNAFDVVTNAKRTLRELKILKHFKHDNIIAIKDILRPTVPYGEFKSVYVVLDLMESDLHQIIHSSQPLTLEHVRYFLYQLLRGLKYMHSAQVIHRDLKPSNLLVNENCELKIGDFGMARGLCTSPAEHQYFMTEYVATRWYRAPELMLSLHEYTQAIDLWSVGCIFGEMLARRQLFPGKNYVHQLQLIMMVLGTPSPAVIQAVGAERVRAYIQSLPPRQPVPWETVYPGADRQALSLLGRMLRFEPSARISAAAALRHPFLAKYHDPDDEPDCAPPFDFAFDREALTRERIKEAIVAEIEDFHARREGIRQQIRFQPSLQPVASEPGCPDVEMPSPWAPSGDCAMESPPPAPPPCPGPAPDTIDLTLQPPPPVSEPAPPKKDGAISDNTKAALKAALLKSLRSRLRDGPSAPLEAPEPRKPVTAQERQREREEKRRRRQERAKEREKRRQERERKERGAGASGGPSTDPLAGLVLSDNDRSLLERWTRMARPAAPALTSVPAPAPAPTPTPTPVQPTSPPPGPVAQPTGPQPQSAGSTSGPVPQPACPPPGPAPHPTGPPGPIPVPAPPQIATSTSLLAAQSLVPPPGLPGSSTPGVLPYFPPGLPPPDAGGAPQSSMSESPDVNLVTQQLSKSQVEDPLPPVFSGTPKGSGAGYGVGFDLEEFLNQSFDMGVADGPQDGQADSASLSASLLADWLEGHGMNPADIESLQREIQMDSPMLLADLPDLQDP
Chain of ATP-dependent translocase ABCB1 (Homo sapiens) (P08183 whole entry, looked up): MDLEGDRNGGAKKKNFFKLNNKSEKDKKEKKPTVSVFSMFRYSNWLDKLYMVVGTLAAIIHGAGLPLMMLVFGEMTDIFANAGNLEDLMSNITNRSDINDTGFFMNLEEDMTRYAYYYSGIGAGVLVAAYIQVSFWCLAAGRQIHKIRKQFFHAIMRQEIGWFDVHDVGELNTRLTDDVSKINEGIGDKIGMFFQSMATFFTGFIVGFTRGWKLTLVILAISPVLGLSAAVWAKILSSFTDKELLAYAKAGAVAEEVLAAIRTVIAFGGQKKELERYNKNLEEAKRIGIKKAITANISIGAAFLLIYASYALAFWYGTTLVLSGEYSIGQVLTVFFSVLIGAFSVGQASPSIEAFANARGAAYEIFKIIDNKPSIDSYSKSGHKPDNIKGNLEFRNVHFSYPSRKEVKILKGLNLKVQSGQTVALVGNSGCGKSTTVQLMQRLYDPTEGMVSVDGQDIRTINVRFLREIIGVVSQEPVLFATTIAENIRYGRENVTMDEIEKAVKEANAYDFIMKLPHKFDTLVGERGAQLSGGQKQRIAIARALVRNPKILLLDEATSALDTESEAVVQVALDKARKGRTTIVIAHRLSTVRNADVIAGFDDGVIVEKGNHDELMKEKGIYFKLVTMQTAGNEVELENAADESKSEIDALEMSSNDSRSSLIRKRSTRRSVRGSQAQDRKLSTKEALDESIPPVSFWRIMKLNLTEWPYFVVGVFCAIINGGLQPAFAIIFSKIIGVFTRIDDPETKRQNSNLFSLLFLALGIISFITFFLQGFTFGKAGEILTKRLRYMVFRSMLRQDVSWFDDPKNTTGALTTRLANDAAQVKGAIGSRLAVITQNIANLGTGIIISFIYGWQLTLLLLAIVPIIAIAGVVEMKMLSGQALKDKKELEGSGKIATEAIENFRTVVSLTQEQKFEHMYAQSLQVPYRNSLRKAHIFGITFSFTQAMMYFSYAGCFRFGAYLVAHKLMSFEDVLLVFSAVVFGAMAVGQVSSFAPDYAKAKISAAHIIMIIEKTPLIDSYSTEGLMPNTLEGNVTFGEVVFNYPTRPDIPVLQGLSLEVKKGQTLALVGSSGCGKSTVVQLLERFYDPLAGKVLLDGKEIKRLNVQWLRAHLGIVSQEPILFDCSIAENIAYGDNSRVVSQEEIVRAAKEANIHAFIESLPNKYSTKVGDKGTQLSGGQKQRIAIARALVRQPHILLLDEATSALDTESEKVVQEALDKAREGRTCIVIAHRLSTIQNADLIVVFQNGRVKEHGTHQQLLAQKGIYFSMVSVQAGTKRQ

`O=C(O)[C@H](O)[C@@H](O)[C@H](O[C@@H]1O[C@H](CO)[C@H](O)[C@H](O)[C@H]1O)[C@H](O)CO`: the molecule was called inactive in [1], in experiment [2], in experiment [3] and in experiment [4].
Regarding `Cc1nc(Nc2ncc(C(=O)Nc3c(C)cccc3Cl)s2)cc(N2CCN(CCO)CC2)n1`, the concentration at half-maximal activity (AC50) was 16.6 µM (active) in [5]; 16.6 µM (active) in [6]; 14.8 µM (active) in experiment [1]; 14.8 µM (active) in experiment [2]; 7.42 µM (active) in [3]. In [7], the molecule was called inactive.
Regarding `CCN(C)C(=O)Oc1cccc([C@H](C)N(C)C)c1`, the molecule was classed as inactive in experiment [5] and in experiment [7]. The z-score in experiment [8] was 0.825 (inactive).
On to `Cn1c(=O)c2c(ncn2CC2OCCO2)n(C)c1=O`, for which the outcome in [1], in experiment [2], in experiment [3] and in experiment [4] was inactive. Also, the z-score in experiment [8] is 0.585 (inactive).
As to `CCCN(CCC)CCc1cccc2c1CC(=O)N2`, the luciferase signal in [9] is 48 AU (inactive). The z-score in experiment [8] is 0.47 (inactive).
On to `N=C(N=C(N)N)N1CCOCC1`, for which the fluorescence slope change in experiment [10] was 25.2% (inactive). The molecule was classed as inactive in experiment [6] and in experiment [7]. In addition, the z-score in experiment [8] was 0.495 (inactive). In addition, the inhibition was -2.71% (inactive) in [11] (at 0.5 µM); 2.02% in [11] (measured here: combination with BGB IC40, at 0.05 µM); 8.46% in [11] (setting [21]); -12.4% in [11] (setting [22]); -24.9% (inactive) in [12] (at 0.5 µM); -15.5% in experiment [12] (measured here: combination with BGB at IC20, at 0.5 µM). Besides, the inhibition in [12] (measured here: combination with cisplatin at IC20, at 0.5 µM) was -34.6%; in experiment [13] (at 0.5 µM) it was -2.36% (inactive); in experiment [13] (measured here: combo with BGB at IC20, at 0.5 µM), 3.57%; in experiment [13] (measured here: combo with cisplatin at IC20, at 0.5 µM) it was -15.2%; in experiment [14] (at 0.5 µM), 6.16% (inactive); in experiment [14] (measured here: inhibition with BGB combination, at 0.05 µM) it was -1.97%. In addition, the inhibition was 3.05% in experiment [14] (measured here: inhibition with cisplatin combination, at 0.05 µM); 6.81% (inactive) in [15] (at 0.5 µM); 8.19% in experiment [15] (setting [21]); -31.5% in experiment [15] (setting [22]); 1.52% in [16] (BGB combination, concentration series, at 5 µM); 3.22% (inactive) in [16] (at 0.5 µM). Moreover, the inhibition in experiment [16] (cisplatin combination, concentration series, at 5 µM) is 4.22%; in [17] (at 0.5 µM), 2.04% (inactive); in [17] (measured here: combo with BGB IC20, at 0.5 µM), 7.42%; in experiment [17] (measured here: combo with cisplatin IC20, at 0.5 µM), -4.5%; in [18] (at 0.5 µM), 3.57% (inactive); in experiment [18] (cisplatin combination, at 0.5 µM) it was -9.16%. For the same molecule, the inhibition in experiment [18] (cisplatin combination, at 5 µM) was 7.43%; in experiment [18] (measured here: BGB IC40 combination 0.05 uM, at 0.05 µM) it was 0.739%; in [18] (single agent, at 5 µM), -12.3%; in experiment [19] (at 0.5 µM), 5.29% (inactive); in experiment [19] (cisplatin combo, at 5 µM), -26%; in experiment [19] (measured here: BGB IC40 combination, at 0.05 µM), -14.8%. For the same molecule, the inhibition in [19] (setting [21]) is 25.2%; in experiment [19] (single agent, at 5 µM) it was -13.7%; in experiment [20] (at 0.5 µM) it was 2.6% (inactive); in experiment [20] (measured here: with BGB IC20 combination, at 0.5 µM) it was -18.7%; in experiment [20] (measured here: with cisplatin IC20 combination, at 0.5 µM), 11.3%; in [20] (single agent, at 0.05 µM), 0.225%. For the same molecule, the inhibition in experiment [20] (single agent, at 5 µM) was 8.11%.
For the molecule `O=C(O)CN(CCN(CC(=O)O)CC(=O)O)CCN(CC(=O)O)CC(=O)O`, in [8], the z-score was 4.38 (active).
On to `O=[N+]([O-])c1ccc(O)c2ncccc12`, for which the values for the AC50 in experiment [1], in [2] and in [3] were 3.32 µM (active), 9.34 µM (active) and 2.95 µM (active), respectively. For the same molecule, the IC50 in experiment [4] was 23.5 µM (active).
Consider `CC(S)C(=O)NCC(=O)O` (stereo unspecified), for which the molecule was classed as inactive in experiment [5], in experiment [7] and in experiment [4].
For the molecule `CNCCCC1c2ccccc2C=Cc2ccccc21`, the luciferase signal in [9] was 40 AU (inactive). In addition, the z-score in [8] was -1.15 (inactive).
